# This is one part of a sample in which hits are shown more often than they occur.
# Pf apPOL block – Pf-apPOL DNA polymerase inhibition. AID 1794808. Recombinant Pf-apPOL, molecular beacon fluorescence, 1.5 h. 0.25% of 210,000 active. inhibition, % at 10 µM
# mHTT-CaM PPI inh – mHTT-calmodulin interaction abrogation; P42858; AlphaScreen His-mHTT/GST-CaM binding, luminescence; inhibition, % at 15 µM; 3.6% of 190,000 active; AID 1671202;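 note: 0% = both proteins with DMSO and 100% = one protein alone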
# Target sequence (P42858 whole entry, looked up, stated change not applied): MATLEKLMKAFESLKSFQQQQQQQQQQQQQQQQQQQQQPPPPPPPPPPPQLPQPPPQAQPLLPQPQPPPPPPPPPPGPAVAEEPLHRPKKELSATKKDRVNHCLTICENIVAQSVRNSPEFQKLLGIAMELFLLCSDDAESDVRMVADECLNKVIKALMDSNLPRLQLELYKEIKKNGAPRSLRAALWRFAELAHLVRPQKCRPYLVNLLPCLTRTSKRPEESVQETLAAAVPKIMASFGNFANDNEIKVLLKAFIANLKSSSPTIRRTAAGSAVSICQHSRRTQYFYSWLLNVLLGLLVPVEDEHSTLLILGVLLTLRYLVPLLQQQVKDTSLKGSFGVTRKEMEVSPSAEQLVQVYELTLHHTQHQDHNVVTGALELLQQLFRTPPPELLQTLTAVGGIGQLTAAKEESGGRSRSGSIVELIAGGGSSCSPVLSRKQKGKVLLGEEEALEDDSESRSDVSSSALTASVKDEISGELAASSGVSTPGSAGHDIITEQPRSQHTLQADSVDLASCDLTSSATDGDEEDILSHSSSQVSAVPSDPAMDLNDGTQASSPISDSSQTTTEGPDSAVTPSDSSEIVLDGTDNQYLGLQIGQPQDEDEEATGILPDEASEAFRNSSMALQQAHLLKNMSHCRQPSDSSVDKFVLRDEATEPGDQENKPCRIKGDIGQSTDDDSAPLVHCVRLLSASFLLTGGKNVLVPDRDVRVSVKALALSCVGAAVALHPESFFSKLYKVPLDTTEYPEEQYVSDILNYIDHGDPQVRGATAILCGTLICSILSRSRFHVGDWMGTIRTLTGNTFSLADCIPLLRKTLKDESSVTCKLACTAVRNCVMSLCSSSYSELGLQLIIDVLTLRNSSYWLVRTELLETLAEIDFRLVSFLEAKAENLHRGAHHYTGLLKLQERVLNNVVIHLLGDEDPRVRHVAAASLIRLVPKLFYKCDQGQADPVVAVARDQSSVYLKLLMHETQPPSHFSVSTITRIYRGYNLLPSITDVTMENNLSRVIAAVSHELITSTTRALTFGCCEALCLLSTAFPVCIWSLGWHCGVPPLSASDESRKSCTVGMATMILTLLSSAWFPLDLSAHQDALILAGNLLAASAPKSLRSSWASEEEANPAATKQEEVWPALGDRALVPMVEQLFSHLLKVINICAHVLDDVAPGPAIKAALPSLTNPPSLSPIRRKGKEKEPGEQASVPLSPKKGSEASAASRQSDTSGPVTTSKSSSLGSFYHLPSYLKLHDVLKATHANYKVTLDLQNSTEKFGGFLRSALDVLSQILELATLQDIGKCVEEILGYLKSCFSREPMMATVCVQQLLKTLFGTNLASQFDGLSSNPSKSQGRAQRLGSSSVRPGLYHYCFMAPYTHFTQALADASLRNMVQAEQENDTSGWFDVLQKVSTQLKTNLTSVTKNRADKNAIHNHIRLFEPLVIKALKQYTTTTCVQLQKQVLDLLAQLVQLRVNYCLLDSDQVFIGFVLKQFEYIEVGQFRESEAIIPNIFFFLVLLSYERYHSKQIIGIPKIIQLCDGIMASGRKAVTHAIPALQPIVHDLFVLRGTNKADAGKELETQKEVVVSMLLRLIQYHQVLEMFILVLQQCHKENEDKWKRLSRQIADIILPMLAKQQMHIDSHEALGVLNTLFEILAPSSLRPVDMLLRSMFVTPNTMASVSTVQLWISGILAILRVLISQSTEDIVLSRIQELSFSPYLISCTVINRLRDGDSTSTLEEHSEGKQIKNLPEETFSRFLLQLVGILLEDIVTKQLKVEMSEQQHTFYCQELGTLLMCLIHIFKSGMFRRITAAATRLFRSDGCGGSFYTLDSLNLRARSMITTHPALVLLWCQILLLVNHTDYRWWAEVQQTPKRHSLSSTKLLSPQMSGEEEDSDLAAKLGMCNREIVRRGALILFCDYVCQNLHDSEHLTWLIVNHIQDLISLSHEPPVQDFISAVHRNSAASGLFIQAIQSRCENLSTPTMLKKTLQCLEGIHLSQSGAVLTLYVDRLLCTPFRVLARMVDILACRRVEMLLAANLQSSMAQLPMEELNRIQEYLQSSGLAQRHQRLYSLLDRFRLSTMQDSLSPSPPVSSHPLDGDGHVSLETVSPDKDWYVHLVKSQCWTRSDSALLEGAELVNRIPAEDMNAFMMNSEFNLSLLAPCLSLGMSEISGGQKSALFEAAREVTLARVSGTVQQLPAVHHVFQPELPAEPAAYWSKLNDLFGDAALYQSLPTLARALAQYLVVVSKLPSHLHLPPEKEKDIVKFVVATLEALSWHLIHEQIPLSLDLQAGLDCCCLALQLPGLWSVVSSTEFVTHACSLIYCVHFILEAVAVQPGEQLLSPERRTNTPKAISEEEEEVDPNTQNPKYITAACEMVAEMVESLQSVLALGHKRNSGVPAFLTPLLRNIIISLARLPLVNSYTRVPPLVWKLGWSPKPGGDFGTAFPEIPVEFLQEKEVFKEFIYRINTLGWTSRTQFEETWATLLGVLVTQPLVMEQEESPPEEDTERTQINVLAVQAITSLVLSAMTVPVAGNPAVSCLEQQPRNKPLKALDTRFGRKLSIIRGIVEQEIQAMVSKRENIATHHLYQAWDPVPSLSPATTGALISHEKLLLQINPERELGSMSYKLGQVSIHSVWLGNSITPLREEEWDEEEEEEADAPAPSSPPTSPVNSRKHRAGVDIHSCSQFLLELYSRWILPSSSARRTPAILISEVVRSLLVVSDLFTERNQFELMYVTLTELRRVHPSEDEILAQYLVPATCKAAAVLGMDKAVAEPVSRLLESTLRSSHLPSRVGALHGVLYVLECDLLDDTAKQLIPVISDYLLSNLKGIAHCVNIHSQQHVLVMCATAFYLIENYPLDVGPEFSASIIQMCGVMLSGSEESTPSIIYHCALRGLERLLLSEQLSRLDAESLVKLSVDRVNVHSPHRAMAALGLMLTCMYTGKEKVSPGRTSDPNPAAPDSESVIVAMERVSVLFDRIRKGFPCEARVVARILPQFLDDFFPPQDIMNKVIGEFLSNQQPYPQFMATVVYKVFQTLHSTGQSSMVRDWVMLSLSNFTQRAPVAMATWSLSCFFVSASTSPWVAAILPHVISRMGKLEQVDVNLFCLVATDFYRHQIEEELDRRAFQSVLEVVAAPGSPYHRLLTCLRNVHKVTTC
# The depositor's hits bear a star; i = inactive; nt = no result given. Cut-off read from the data, not from the text of the source: active = inhibition above about 50%; inactive = the rest.
SMILES,Pf apPOL block,mHTT-CaM PPI inh
COc1cccc(C2=NN3C(C2)c2cccc(OC)c2OC3c2cc(OC)c(OC)c(OC)c2)c1 (configuration not stated),-22,48
CCn1c(N2CCC(C(=O)N3CCN(c4ccc(F)cc4)CC3)CC2)cc(=O)n(C)c1=O,4,70*
CC(C)(C)c1ccc(C(=O)Nc2c(-c3ccccc3)nc3sccn23)cc1,-3,42
S=c1oc(-c2ccco2)nn1CN1CCCCC1,nt,-9
CCN(C(=O)C1CCCN(c2ncnc3c2nc2n3CCCCC2)C1)c1ccccc1 (configuration not stated),5,11
Cc1[nH]c(C(=O)N2CCC(CC(=O)NCCc3c[nH]c4ccccc34)CC2)c(C)c1C,-3,90*
CCOc1cc2c(c([N+](=O)[O-])c1)NC(c1ccc(Br)cc1)C1CC=CC21 (configuration not stated),-1,16
Cc1ccc(C)c(CNC(=O)c2cn3c(n2)CN(CC(C)C)CC3)c1,0,20
CC(C)Oc1ccc(NC(=O)c2ccc([N+](=O)[O-])cc2Cl)cc1,-9,10
O=C(O)c1ccc2c(c1)C(=O)N(Nc1ccc([N+](=O)[O-])cc1)C2=O,1,2
Cc1cc2c(cc(C(=O)NCc3ccccn3)n2CC(C)C)s1,-13,70*
Cc1oc(C2CCN(C(=O)c3ccccc3C(F)(F)F)CC2)nc1C(=O)N1CCCC1,-4,2
O=C(c1ccc(OCC2CCCN(C(=O)C3CCCC3)C2)cc1)N1CCCCC1 (configuration not stated),96*,4
Cc1cc(C)c(S(=O)(=O)Nc2cccc(Cl)c2C)c(C)c1,-2,-20
O=C(Nc1ccc(F)c(Cl)c1)c1cc([N+](=O)[O-])nn1Cc1ccccc1,-7,92*
CC(C)c1ccc(/C=C2\C(=O)Nc3ccc(Br)cc32)cc1,0,19
Cc1ccc([C@H]2C[C@@H](n3cc(C4CC4)nn3)[C@H](O)CN2Cc2cccs2)cc1,-1,32
Cc1cc(OCC(O)CN2CCN(Cc3ccc4c(c3)OCO4)CC2)ccc1Cl (configuration not stated),-8,90*
COc1ccc(CN2CCCC(c3n[nH]c(C4CC4)n3)C2)cc1OC (configuration not stated),-2,5
CN1CCN(c2cc(N3CCN(S(=O)(=O)c4ccccc4)CC3)c([N+](=O)[O-])cc2F)CC1,-6,14
COc1ccc([C@H]2C[C@H](O)[C@@H](n3cc(C4CC4)nn3)CN2Cc2cccs2)cc1,2,94*
COCCN1C(=O)c2ccccc2C(C(=O)N(C)C2CCCCC2)C1c1ccc(F)cc1 (configuration not stated),1,5
CCC(C)(C)C1CCc2c(sc(NC(=O)c3cc4ccccc4c(=O)o3)c2C(N)=O)C1 (configuration not stated),-12,1
O=c1/c(=C/c2c(F)cccc2Cl)sc2nc(-c3ccccc3)nn12,-8,1
COc1ccccc1-c1cc(C(=O)N2CCCC2c2ccc(F)cc2)no1 (configuration not stated),-4,-1
SMILES,Pf apPOL block,mHTT-CaM PPI inh
CCC(CC)N1CCN(C(=O)C2CCc3sc(C(=O)N4CCOCC4)cc3C2)CC1 (configuration not stated),-6,0
CCCCC(=O)NC(c1ccccc1)c1ccc2cccnc2c1O (configuration not stated),-2,100*
COc1cccc(C(=O)NC(c2ccc(OC)c(OC)c2)c2cc(Cl)c3cccnc3c2O)c1 (configuration not stated),-6,52*
O=S(=O)(Nc1ccc2c(c1)OCCO2)c1ccc(Br)cc1,-1,-6
O=C(NCC1CCN(Cc2cccs2)CC1)NC1CC1,-3,-9
CCC(=O)Oc1ccc2c(c1)OC(=Cc1ccc(C(=O)OC)cc1)C2=O,-1,8
O[C@H]1C[C@H](c2ccccc2)N(Cc2cccs2)C[C@@H]1n1cc(C2CC2)nn1,-3,74*
COc1cc(NC(=O)c2cccc([N+](=O)[O-])c2)c(OC)cc1NC(C)=O,0,-1
COc1ccc(/C=C2\CCC3=C2OC(N)=C(C#N)C3c2ccc(OC)cc2)cc1 (configuration not stated),-10,63*
COc1cc(C(F)(F)F)cc(C(F)(F)F)c1C(=O)O,-13,nt
CC1CCCC2(C1)C(C#N)=C(SCC(=O)Nc1ccc(Br)cc1)NC(=O)C2C#N (configuration not stated),-2,73*
O=C(Nc1nnc(SCc2cn3ccccc3n2)s1)c1cc(-c2ccco2)on1,12,-6
Cc1ccc(CN2C(=O)C(=O)c3cc(S(=O)(=O)N4CCOCC4)ccc32)cc1,37,89*
O=c1c([N+](=O)[O-])c(O)c2ccccc2n1-c1ccccc1,-3,-6
O=C(C1CCN(S(=O)(=O)c2ccccc2)CC1)N1CCCC2CCCCC21 (configuration not stated),10,-2
Cc1ccc(Nc2nc(-c3c(C)nc4ncccn34)cs2)cc1,-1,80*
CCOC(=O)c1cnc2nc(C)ccc2c1Nc1ccc(Cl)cc1,-8,66*
c1ccc(CN2CCCC(c3n[nH]c(C4CC4)n3)C2)nc1 (configuration not stated),-20,95*
Cc1cc(O)c2c(c1)OC(=Cc1cccs1)C2=O,3,59*
O=c1[nH]c2c(s1)C(c1cccnc1)C1C3CCC(C3)C1S2 (configuration not stated),-4,-2
Cc1ccn2c(-c3csc(Nc4ncccn4)n3)c(C)nc2c1,-3,0
Cn1nc(C(=O)NCc2ccc(F)cc2)c2c1CCN(C(=O)CC1CCCC1)C2,-12,76*
COc1cc(-c2nc3ccccn3c2N=Cc2cn[nH]c2-c2ccc(F)cc2)ccc1O,-4,56*
O=C(c1ccc(Br)o1)N1CCC(c2cnn(-c3ccc(F)cc3)c2)CC1,-2,24
COc1cc(OC)c(OC)cc1C=C1Oc2c(ccc3c2CN(Cc2ccccn2)CO3)C1=O,-52,97*
SMILES,Pf apPOL block,mHTT-CaM PPI inh
CCCN1CCN(c2ncc3c(n2)CCN(Cc2cccc(OC)c2)C3)CC1,-2,9
CCOc1cc(/C=C2/C=C(c3ccc(C)cc3)OC2=O)ccc1O,8,55*
Cc1ccccc1NC(NC(=O)c1cccs1)C(=O)c1ccccc1 (configuration not stated),2,21
Cc1ccc(-c2ccc(CN3C(C)C(=O)N(Cc4cn(Cc5ccco5)nn4)CCS3(=O)=O)cc2)cc1 (configuration not stated),-7,19
COc1cc(N2Cc3ccccc3C2)ccc1C=O,-5,72*
COc1ccccc1CC(=O)N1CCCC2(C1)Nc1ccccc1NC2=NC(C)(C)C (configuration not stated),6,59*
O=C(COc1ccc2c(c1)C(=O)CC2)NCc1ccccn1,-8,-5
Cc1nc(OCC(=O)Nc2ccc(Cl)c(C(F)(F)F)c2)c2ccccc2n1,0,22
COc1cccc(C(=O)N2CCC(CCOc3ccc(F)cc3)CC2)c1,-2,32
Cc1ccc(NC(=O)COc2ccc(Br)cc2)cc1,80*,-16
COc1ccc(C=Nc2ccc(C(N)=O)cc2)cc1O,-1,-4
CC(=O)Nc1ccc(S(=O)(=O)Nc2ccc3c(c2)oc2ccccc23)cc1,-6,45
CCOC1=NN(c2ccc([N+](=O)[O-])cc2)C(=O)/C1=C/c1ccc(C(C)C)cc1,1,13
Cc1ccccc1NC(NC(=O)c1cc([N+](=O)[O-])cc([N+](=O)[O-])c1)C(Cl)(Cl)Cl (configuration not stated),-2,53*
Cc1c(Cl)c([N+](=O)[O-])nn1CC(=O)N(C)Cc1ccccc1,6,0
Cc1cccn2cc(C(=O)NC(C)c3ccc(F)cc3)nc12 (configuration not stated),-4,8
O=C(Nc1cc(Cl)cc(Cl)c1)c1ccc(F)c(S(=O)(=O)NCc2ccccc2)c1,28,0
O=C(O)c1ccc(N2C(=O)c3ccc(S(=O)(=O)c4ccc(C(=O)O)cc4)cc3C2=O)cc1,-1,-4
CC(C)(C)c1ccc(C(=O)O/N=C(\N)c2cccnc2)cc1,0,i
